# ChEMBL document CHEMBL4888484, “Replenishing the malaria drug discovery pipeline: Screening and hit evaluation of the MMV Hit Generation Library 1 (HGL1) against asexual blood stage Plasmodium falciparum ,using a nano luciferase reporter read-out” (2022)
# Hit rate of the full screen: of about 150,000 compounds, about 540 (0.36%) showed an effect of 50% or more. The sample holds strong results, similar compounds and a random draw of the others, so the mix is not that of the screen.
# Tested on: Plasmodium falciparum
# Assay: Primary screen in NF54 nanoGlo assay, in single point, at 2uM, 72h; a lower Z score goes with more inhibition
# Format: functional, Erythrocyte
# Conditions: timepoint 72 hour
Compound,% Inhibition [%],Z score
CCn1c(CN2CCCC2)nc2cc(S(=O)(=O)N3CCCCC3)ccc21,-46,5.44
CCc1ccc(-c2cc3n(n2)C[C@@](C)(C(=O)NC2CCCCC2)N(c2cccc(C)c2C)C3=O)cc1,-2,0.32
COc1ccccc1Oc1cn[nH]c1-c1ccc(OCc2ccccc2C)cc1O,-7,0.65
CN(C(=O)OC(C)(C)C)[C@H]1CCCN(C(=O)c2ccn(C)c(=O)c2)C1,3,-0.37
Cc1ccncc1C(=O)N1CCCN(Cc2ccncc2)[C@H](c2ccccc2)CC(=O)NCC1,-4,0.48
Cc1nn(C)c2nc3c(c(N)c12)C(=O)C[C@@H](c1ccccc1)C3,-14,1.9
CC(CC1OCC(C[N+]2(Cc3ccccc3)CCCCC2)O1)CC(C)(C)C (centres undefined),60,-5.21
Brc1ccc(-c2nc(Cn3ccnn3)co2)cc1,-11,1.68
C[C@@H](CN)N(C)c1ccnc2cc(Br)cnc12,99,-17.88
Cc1cc(C)cc(NC(=O)Cn2ccc3ccc(-c4nnc(C)o4)cc32)c1,2,-0.2
Cc1ccnc([C@@H](NC(=O)c2c[nH]c3cc(C)nn3c2=O)C2CC2)c1,-2,0.39
CCCc1cnc(C)nc1-c1ccnc2c1ccn2C,-4,0.73
COc1cc(C(=O)NCc2cccnc2)ccc1OCC(=O)Nc1cccc(C(F)(F)F)c1,3,-0.33
CCN(CCN(C)C)C(=O)c1cccc(-c2ccc3nccc(N)c3c2)c1,96,-13.62
CCOCCCNC(=O)C1CCN(C(=O)c2cc3oc(C)cc3n2Cc2c(F)cccc2Cl)CC1,-1,0.06
CN1CCO[C@@H](CNc2ncnc3c2cnn3-c2ccccc2F)C1,-1,0.08
O=C(Cc1ccc(N(Cc2cccc(F)c2)C(=O)C2CCCC2)cc1)NCCN1CCCCC1,59,-9.89
CCC(C)CS(=O)(=O)NC(C)C1CC1 (centres undefined),-4,0.39
COc1ccc(-c2nccn3cc(C(=O)N4CCCC4)nc23)cc1,26,-2.95
O=C(NCCc1cn2c(n1)CCCC2)c1cccnc1,-1,0.23
O=C(NCC(O)c1ccccc1Cl)C1CCCN1 (centres undefined),1,-0.1
COc1ccc(-c2cn3c(C(=O)N4CCNC(=O)C4)csc3n2)cc1F,-19,2.43
Nc1nc(N2CCN(c3ccc(F)c(Cl)c3)CC2)cc([C@H]2C[C@@H](N)C2)n1,49,-3.16
CCN(Cc1csc(C)n1)C[C@H]1CCCCO1,2,-0.27
O=C1c2ccccc2C(=O)N1Cc1nc(-c2cccnc2)no1,-9,1.34
COc1ccc(C(=O)N2c3ncnn3C(c3ccccc3)CC2c2ccc(C)cc2)cc1OC (centres undefined),76,-10.75

Compound,% Inhibition [%],Z score
CC(=O)c1ccc(S(=O)(=O)NC2(C(F)(F)F)CCOCC2)cc1,-12,1.89
COc1cc(NC(=O)Cc2ccc(OC)c(OC)c2)ncn1,8,-1.51
Cc1cc(NC(=O)Cc2ccc(-c3ccccc3)cc2)n(-c2nc3c(c(=O)[nH]2)CCC3)n1,-4,0.86
CCC1CN(C(=O)NCc2cc(OC)no2)CC(C)O1 (centres undefined),-11,2.2
Cc1ncsc1CCN(C)CCn1cc[nH]c1=O,-15,3.22
O=C(c1cccc(C(F)(F)F)c1)N1CCC(n2cnnc2C2CC2)CC1,2,-0.34
CCN(C(=O)Cn1cc(-c2ccccc2)c2ncn(CC)c(=O)c21)c1ccccc1,78,-9.77
Cc1ccc(N2CCC(NCCCn3cccn3)CC2)cc1Cl,-5,0.81
Cc1nc2ccc(NC(=O)C3C4C=CC(C4)C3C(=O)O)cc2s1 (centres undefined),7,-1.15
Fc1cc(Br)cnc1CN1CCC[C@H]1c1ncn[nH]1,19,-2.4
CCN(CC)C(=O)c1cnc2snc(C)c2c1N1CCC(C(=O)Nc2cc(F)ccc2F)CC1,6,-0.96
CN1C(=O)[C@@H]2CC[C@H]1CN(C1CCN(c3ncc4ccc(F)cc4n3)CC1)C2,3,-0.38
Cc1cc(C)cc(OC[C@@H](O)CNC(C)(C)CC(C)(C)C)c1,-3,0.43
CCN(CC)C(=O)c1cnc2snc(C)c2c1N1CCC(C(=O)Nc2ccc(Br)c(C)c2)CC1,1,-0.18
Cn1c(-c2ccccc2)cn2cc(-c3ccc(F)cc3)nc12,38,-0.19
CCO[C@H]1CN(C)C[C@@H]1Nc1cc(C)nc(Nc2cccc(O)c2)n1,-6,1.08
O=C(N[C@@H](Cn1nccn1)c1ccccc1)c1cc(Br)ccc1Cl,57,-6.89
C=CCN(C)C(=O)NCc1ccc(Br)c(F)c1,2,-0.18
COc1cccc(OC)c1-c1cncc(C(=O)NCC2CC2)c1,-9,1.48
COc1ccc(CN2CC[C@@H]3C(=O)NCCCCCCN(Cc4ccncc4)[C@@H]3C2)cc1Cn1ccnc1,59,-7.78
Cc1cccc2ncnc(N(C)[C@@H](C)Cc3ccc(O)cc3)c12,77,-16.2
Cc1c([C@@H](NCC(=O)N2CCC(C(N)=O)CC2)C(C)C)oc2ccccc12,-13,1.5
CCOc1cc(CN2CC[S+]([O-])CC2)ccc1OC,6,-1.1
C=C(C)C(=O)Nc1ccc(Cc2ccc(NC(=O)C(=C)C)c(O)c2)cc1O,0,-0.04
CC[C@H]1CN2C=NC(N3CCN(C(=O)Cc4ccccc4)CC3)=CC2=N1,56,-2.27
COc1ccc(F)cc1S(=O)(=O)N1CCc2ncncc2C1,-3,0.62
